# An excerpt weighted towards active compounds, which were near 6.7% of everything screened.
# FBA Mtb inh = inhibits M. tuberculosis FBA enzyme | purified M. tuberculosis FBA, fluorescence read-out | inhibition, % at 1 µM | 360,000 tested, 2.3% active | AID 588726; in the data active = inhibition above about 27%;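 also: 0% = vehicle and 100% = reference inhibitor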
# BoNT A protease = blocks Botulinum neurotoxin A light chain protease. inhibition, % at 10 µM. multiplex microsphere protease substrate cleavage, flow cytometry. 360,000 tested, 0.17% active; also: plate controls were buffer without enzyme for full effect and enzyme alone for no effect
# Autofluor counter = compound fluorescence in toxin protease inhibitor counterscreen; AID 624483; 360,000 tested, 3.1% active; compound autofluorescence counterscreen, microsphere flow cytometry; stronger effect = higher value; fluorescence intensity (test concentration not listed); in the data active = fluorescence intensity above about 16000; inconclusive = no clear call, values can overlap the other calls
# GDH-TPI inh = counter-screen for M. tuberculosis FBA inhibitors: GDH-TPI coupled enzymes | GDH-TPI coupled enzyme counterscreen, NADH absorbance | inhibition, % at 4.8 µM | 360,000 tested, 1.2% active; in the data active = inhibition above about 30%;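 also: 0% = DMSO wells and 100% = wells lacking the enzyme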
# Anthrax LF inh2 = inhibitors of Bacillus anthracis lethal factor protease. 360,000 tested, 0.12% active. inhibition, % at 10 µM. multiplex microsphere protease cleavage assay, LF. AID 588501; also: plate controls were buffer without enzyme for full effect and enzyme alone for no effect
# Target sequence (P15917 whole entry, looked up): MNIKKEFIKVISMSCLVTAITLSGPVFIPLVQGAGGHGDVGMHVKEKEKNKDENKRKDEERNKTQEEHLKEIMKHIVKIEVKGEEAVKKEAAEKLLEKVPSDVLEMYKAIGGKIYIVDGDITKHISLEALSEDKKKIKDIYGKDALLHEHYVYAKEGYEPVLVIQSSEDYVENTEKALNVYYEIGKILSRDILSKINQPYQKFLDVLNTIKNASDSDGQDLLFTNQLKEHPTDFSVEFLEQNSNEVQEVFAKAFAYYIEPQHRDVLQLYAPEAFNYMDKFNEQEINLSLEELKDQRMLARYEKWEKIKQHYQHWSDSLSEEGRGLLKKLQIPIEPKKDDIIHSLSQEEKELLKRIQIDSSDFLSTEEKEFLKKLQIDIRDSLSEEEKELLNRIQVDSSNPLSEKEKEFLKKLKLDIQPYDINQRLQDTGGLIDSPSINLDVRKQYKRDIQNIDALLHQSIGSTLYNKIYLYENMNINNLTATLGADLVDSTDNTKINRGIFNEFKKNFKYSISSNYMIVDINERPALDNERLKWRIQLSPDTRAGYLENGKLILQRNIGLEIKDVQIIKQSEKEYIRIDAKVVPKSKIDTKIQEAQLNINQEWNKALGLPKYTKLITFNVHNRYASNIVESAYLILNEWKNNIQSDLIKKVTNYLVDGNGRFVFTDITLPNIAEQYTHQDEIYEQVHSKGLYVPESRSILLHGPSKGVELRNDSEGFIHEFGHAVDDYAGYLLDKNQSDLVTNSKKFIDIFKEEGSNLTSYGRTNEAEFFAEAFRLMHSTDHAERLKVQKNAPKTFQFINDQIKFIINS
# BoNT F protease = blocks Botulinum neurotoxin F light chain protease. Multiplex microsphere protease cleavage assay, flow cytometry. inhibition, % at 10 µM. 360,000 tested, 0.22% active; in the data active = inhibition above about 35%, passing the limit was not always enough; inconclusive = no clear call, values can overlap the other calls; also: plate controls were buffer without enzyme for full effect and enzyme alone for no effect
# Numbers without * were called inactive; ? = inconclusive; · = no result shown; + = active, no number. Rule as the data show it, unless noted: active = inhibition above about 30%; inconclusive = no clear call, values can overlap the other calls; inactive = below that.
SMILES,FBA Mtb inh,BoNT A protease,Autofluor counter,GDH-TPI inh,Anthrax LF inh2,BoNT F protease
c1csc(-c2ccc3ccccc3n2)c1,25.0,1.1,4254,10.8,0.7,3.5
CCOCCCn1c(C)nc2c(c1=O)c1nc3ccccc3nc1n2-c1ccc(C)cc1,4.6,2.3,7943,4.9,3.5,-3.4
Cc1cccc(N(CC(=O)Nc2ccc(CC#N)cc2)S(C)(=O)=O)c1,-0.2,-0.7,4822,-0.8,-2.6,-18.8
Cc1cc(C(=O)NNC(=O)c2nn(C)c(=O)c3ccccc23)c(C)o1,0.6,-0.5,4254,-0.9,0.3,1.2
O=C(Nc1ccc2c(c1)OCO2)C1Cc2c(-c3cccnc3)ccnc2O1 (stereo not drawn),0.2,-0.6,2960,10.6,-9.7,-6.7
NC(=O)c1cc2ccccc2oc1=NCc1ccccc1,2.9,-0.2,2443,6.8,-1.9,-5.2
O=C(CN1CCC(c2nc3ccccc3[nH]2)CC1)Nc1ccc2c(c1)OCO2,1.7,3.9,21412*,-5.6,-5.0,3.1
COc1ccc(NC(=O)c2ccccc2NC(=O)NC2CCCCC2)cc1,-0.4,1.0,23203*,1.9,-4.5,-1.7
CCCn1c(-c2cccs2)nc2nc3ccccc3nc21,+,9.3,8663,30.6*,4.5,-1.5
C=COCCn1c(C)c(C(=O)OCC)c2cc(O)ccc21,-1.2,?,21557*,0.0,-1.6,-0.5
CC(=O)NCCn1c(SCC(=O)NCC2CCCO2)nc2ccccc2c1=O (stereo not drawn),1.8,-1.4,22103*,13.3,-1.6,-4.3
Cc1ccc(C(C(=O)NC(C)(C)C)N(CC2CCCO2)C(=O)Cn2nnc(-c3ccc(C)o3)n2)cc1 (stereo not drawn),0.5,?,16426*,4.3,-0.3,0.9
O=C(c1ccccc1)N1CCN(C2C3CC4CC(C3)CC2C4)CC1 (stereo not drawn),-2.9,-0.4,5151,-1.1,0.4,-6.2
COc1cc(/C=N/NC(=O)c2ccccc2)ccc1O,-1.8,-0.3,3156,18.0,1.8,-1.9
Clc1ccc2c(SCC3CO3)c3ccccc3nc2c1 (stereo not drawn),121.7*,1.1,3852,15.1,-2.2,3.1
COc1cccc(C(=O)N(CN2CCCC2=O)c2cc(C)on2)c1,-1.6,?,22265*,5.8,1.1,-0.7
CCOC(=O)c1cc2c(=O)[nH]ccc2nc1C,119.5*,-1.1,6422,7.2,3.5,-11.0
Cc1cccn2c(=O)c(/C=C(\C#N)C(N)=O)c(N3CCN(Cc4ccc5c(c4)OCO5)CC3)nc12,33.3*,0.0,1909,15.5,-0.3,-0.7
O=C(O)COc1ccc2nsnc2c1Cl,42.5*,0.9,2317,6.0,1.4,-1.4
O=C(CSc1nccc(=O)[nH]1)N1N=C2/C(=C/c3ccco3)CCCC2C1c1ccco1 (stereo not drawn),1.1,-0.2,3461,11.9,1.4,-6.2
O=C(/C=C/c1ccco1)NCc1ccc2c(c1)OCO2,-7.9,0.0,4283,6.1,-1.4,-6.2
CCOC(=O)/C=C1\CC(=O)Nc2nonc2N1,-0.3,1.2,22714*,12.4,0.8,1.3
COc1ccc(C2CC(c3cccc(Cl)c3)=NN2c2ccc(S(N)(=O)=O)cc2)cc1 (stereo not drawn),141.1*,-0.1,4041,18.8,1.8,-3.2
O=C(Nc1nnc(-c2ccccc2)s1)c1cc(S(=O)(=O)N2CCOCC2)c(Cl)cc1Cl,2.9,?,23535*,-1.2,-1.7,1.0
O=C1OC(c2ccc(Cl)cc2)=N/C1=C\N1CC2CC(C1)c1cccc(=O)n1C2 (stereo not drawn),2.2,-0.2,3377,59.7*,1.6,-3.9
SMILES,FBA Mtb inh,BoNT A protease,Autofluor counter,GDH-TPI inh,Anthrax LF inh2,BoNT F protease
CN(C(=S)Nc1ccc(SC(F)F)cc1)c1ccc(O)cc1,-2.4,-0.6,2397,-6.0,-0.2,-4.5
COC(=O)CN(C)C1CC(=O)N(c2ccc(Cl)cc2)C1=O (stereo not drawn),-2.2,-0.3,22599*,0.6,-0.4,-1.7
Cc1ccc(NC(=O)CN(C)C(=O)c2cc3c(s2)CCCCC3)cc1,-6.1,-0.3,4080,7.3,-2.2,4.9
CS(=O)(=O)c1nc(-c2ccc(Br)cc2)cc(-c2ccccc2)c1C#N,3.1,1.0,3920,3.1,-1.3,-0.7
CCOc1cc2[nH]c(=S)n(Cc3ccc(C)o3)c(=O)c2cc1OCC,0.4,?,17111*,21.1,-5.1,-4.8
Cc1nc(NCc2ccccc2)[nH]c(=O)c1CCC(C)C,3.2,-0.8,24000*,-5.0,0.4,0.0
NC(=O)COC(=O)C1CSC2(c3ccc(F)cc3)CCC(=O)N12 (stereo not drawn),2.9,-1.7,3584,-8.9,8.0,-3.6
O=C(O)c1ccc(S(=O)(=O)Nc2ccc(F)c(Cl)c2)cc1,1.7,-0.1,2524,-2.3,-1.1,-8.6
Nc1ccc(-c2nc3ncccc3o2)c(O)c1,+,1.7,2925,58.6*,7.2,-11.6
CCOC(=O)C(C#N)=CN1CCN(C(=O)CCCl)c2ccccc21,-4.3,0.1,3695,18.5,-0.5,-6.0
CCC(C)NC(=O)c1cn(CC)c2cc(N3CCN(C(=O)c4ccco4)CC3)c(F)cc2c1=O (stereo not drawn),54.3*,-1.8,5600,25.8,-4.1,-1.1
COc1cc(-c2nn3c(COc4ccccc4)nnc3s2)cc(OC)c1OC,3.0,-0.8,23486*,-8.2,1.6,1.2
CC(C)n1c(O)c(N=NC(=O)CNC(=O)c2cccnc2)c2ccccc21,-0.8,0.8,4522,21.6,0.1,1.1
COCCNC(=S)N(CCN(C)C)Cc1cc2cc3c(cc2[nH]c1=O)OCO3,26.5,1.6,3744,10.0,4.7,11.0
O=C(NCCN1CCOCC1)c1cc(-c2ccc(F)cc2)nc2ccccc12,9.7,3.9,?,12.7,1.8,?
O=C(CSc1ccccc1)N1CCc2ccccc21,-1.9,-0.3,2916,6.8,-1.5,-5.3
Cc1cc(C)cc(C(=O)NCC(=O)N2CCN(c3cccc(Cl)c3)CC2)c1,-0.4,-1.1,3790,8.4,-8.2,-2.6
CCCS(=O)(=O)NC(=O)C1(C)CCN1C(=O)Cc1ccc(-c2ccccc2)cc1 (stereo not drawn),-0.7,-0.1,3624,-4.0,-0.3,1.7
CCOc1ccc(C(=O)Nc2nnc(SCC(=O)NCC3CCCO3)s2)cc1 (stereo not drawn),0.6,-0.8,4758,38.1*,-2.7,-7.8
O=[N+]([O-])c1ccccc1S(=O)(=O)N1CCN(C2CCN(Cc3ccccc3)CC2)CC1,-3.6,-0.4,6611,-11.7,0.7,-4.8
COc1ccc(C(=O)CN(C(=O)c2ccc(Cl)cc2)N2C(=O)C3CCCCC3C2=O)cc1 (stereo not drawn),-0.3,?,11113,5.3,-21.4,38.0*
COc1cc(NC(=O)C2CCCCC2)c(OC)cc1NC(=O)CCC(=O)NCc1ccco1,-6.5,0.7,22591*,9.7,-1.3,0.5
COc1ccc(C(=O)Nc2ccccc2C(=O)N(Cc2ccco2)C(C(N)=O)C(C)C)cc1 (stereo not drawn),1.4,0.3,22943*,10.1,-1.8,2.9
CC(=O)NC1(c2nnnn2CCOC(=O)Nc2ccc(Cl)cc2)CCCC1,3.9,-0.2,4035,-1.6,-1.3,1.5
CN(C)CCCN(C(=O)/C=C/c1cccs1)c1nc2ccc(F)cc2s1,-2.2,0.9,3452,48.1*,-1.8,-1.8
O=C1NC(=NCc2ccccc2)S/C1=C\c1ccccc1,-2.4,-0.1,7531,43.2*,-1.2,6.2
COCCNC(=S)N/N=C/c1ccc(-c2ccc([N+](=O)[O-])cc2)o1,-7.9,3.4,?,32.5*,6.4,-7.5
O=S(=O)(N1CCCCC1)n1c(Cc2ccccc2)nc2ccccc21,-3.0,-0.5,8344,7.8,3.0,0.7

# From PubChem BioAssay
